The nature of assay [1]: P-glycoprotein substrates identified in KB-8-5-11 adenocarcinoma cell line, qHTS therapeutic library screen (AID 1346987). Note: nearly all actives have a fitted effect of over 65% in size. In outline: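 Human cervical adenocarcinoma KB-8-5-11 cells, selected in colchicine to over-express P-gp and assayed without it, were exposed for 72 h to titrated compounds. An ATP-based luminescent viability signal gave AC50.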
Background: In qHTS, concentration-response curves come from the screen itself.

Assay [2] in a line: NS1 protein of Zika virus - qHTS assay to identify small molecule inhibitors in human HEK 293 cells (AID 1347053). Note: nearly all actives have a fitted effect of over 55% in size. In outline:
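Compound-treated (1 h pre-infection) HEK 293 cells infected with ZIKV MR766, MOI = 0.5; after 24 h at 37 C, NS1 read by TR-FRET; data normalized to uninfected and infected controls.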

Assay [3] can be described thus: qHTS of pediatric cancer cell lines to identify multiple opportunities for drug repurposing: Primary screen for TC32 cells (AID 1347089). Note: nearly all actives have a fitted effect of over 60% in size. In a few lines:
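qHTS, TC32, 48 h drug treatment, CellTiter-Glo luminescence as a proxy for metabolically active cells; primary top concentration 46 µM (MIPE 11-pt, NPC 8-pt); confirmatory 11-pt.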

“And” between values parts separate entries of the source, which are not always exact repeats. Equal values may be shown once. Inconclusive results are not listed. The source holds several records for some structures; these can differ, active in one and inactive in another. The source made the active and inactive calls. Calls come from the whole dose curve; as a rule, active = well fitted curve in the direction sought with a large enough effect; inconclusive = small, poorly fitted or top-dose-only effect, or another doubt; inactive = no such curve, though single readings can be large; an effect the other way counts as inactive or inconclusive.

We go through 33 molecules from PubChem BioAssay (NCATS).
Potency is the fitted concentration of half-maximal effect.

As for `COc1ccc(-c2ccc3ncc4c(c3c2)n(-c2ccc(N3CCNCC3)c(C(F)(F)F)c2)c(=O)n4C)cn1`, the Potency is 8.3 nM (active) and 184 nM (active) and 206 nM (active) in assay [1]; 6620 nM (active) in assay [2].

On to `CCCCN(CCCC)CC(O)c1cc(Cl)cc2c1-c1ccc(Cl)cc1C2=Cc1ccc(Cl)cc1` (stereo not drawn), for which the Potency result in assay [1], in assay [2] and in assay [3] was “inactive” in each case.

`Cc1cnc(Nc2cccc(CN3CCOCC3)c2)nc1Nc1cccc(S(=O)(=O)NC(C)(C)C)c1`: the Potency result in assay [1] is “inactive and 4.11 µM (active)”. Further, in assay [2], the Potency result was “inactive”.

For `O=C(c1ccc(C(=O)N2CCC(N3CCCC3)CC2)c(Nc2ccccc2)c1)N1CCC(N2CCCC2)CC1`, the Potency result in assay [1] and in assay [2] was “inactive” throughout.

In the case of `O=c1[nH]c(=O)n([C@H]2C[C@@H](O)[C@@H](CO)O2)cc1I`, the Potency entry in assay [1] and in assay [2] was “inactive” each time.

For the molecule `COc1cc(CNC(=O)CCCCC=CC(C)C)ccc1O`, the Potency result in assay [1] and in assay [2] was “inactive” each time.

For the molecule `CC1CNc2c(cccc2S(=O)(=O)N[C@@H](CCCN=C(N)N)C(=O)N2CC[C@@H](C)C[C@@H]2C(=O)O)C1` (stereo partly drawn), the Potency entry in assay [1], in assay [2] and in assay [3] was “inactive” each time.

For the molecule `O=C(CC12CC3CC(CC(C3)C1)C2)Nc1cccc2nc(NCCNCCO)ccc12`, the Potency entry in assay [1] and in assay [2] was “inactive” in each case.

Turning to `CCC(c1ccc(O)cc1)C(CC)c1ccc(O)cc1` (stereo not drawn), the Potency result in assay [1], in assay [2] and in assay [3] was “inactive” in each case.

Regarding `CCN(CCO)CCCOc1ccc2c(Nc3cc(CC(=O)Nc4cccc(F)c4)[nH]n3)ncnc2c1`, the Potency entry in assay [1] and in assay [2] was “inactive” each time. In addition, in assay [3], the Potency was 330 nM (active).

As to `CN(C)CCN(C)C(=O)c1ccc(NC(=O)Nc2ccc(-c3nc(N4CCOCC4)c4ccn(CC(F)(F)F)c4n3)cc2)cc1`, the Potency result in assay [1] was “inactive”. The figures for the Potency in assay [2] and in assay [3] were 3320 nM (active) and 147 nM (active), respectively.

Regarding `CON(C)C(=O)N1N=C(c2cc(F)ccc2F)S[C@]1(CCCN)c1ccccc1`, the Potency in assay [1] was 14.8 nM (active); in assay [2], 14800 nM (active); in assay [3], 4.7 nM (active).

With `CCC(=O)NCC[C@@H]1CCc2ccc3c(c21)CCO3`, the Potency result in assay [1], in assay [2] and in assay [3] was “inactive” each time.

Regarding `CC(C)c1onc(-c2c(Cl)cccc2Cl)c1COc1ccc(C=Cc2cccc(C(=O)O)c2)c(Cl)c1`, the Potency result in assay [1], in assay [2] and in assay [3] was “inactive” each time.

For `NCc1c[nH]c(=S)n1[C@H]1CCc2c(F)cc(F)cc2C1`, the Potency entry in assay [1], in assay [2] and in assay [3] was “inactive” each time.

For `CC(C)(OCc1nn(Cc2ccccc2)c2ccccc12)C(=O)O`, the Potency entry in assay [1], in assay [2] and in assay [3] was “inactive” each time.

As to `COc1ccc(-c2oc3c(CC=C(C)C)c(O)cc(O)c3c(=O)c2O)cc1`, the Potency result in assay [1], in assay [2] and in assay [3] was “inactive” each time.

Turning to `CC[C@H](C)C(=O)O[C@H]1C[C@H](O)C=C2C=C[C@H](C)[C@H](CC[C@@H](O)C[C@@H](O)CC(=O)O)[C@H]21`, the Potency entry in assay [1], in assay [2] and in assay [3] was “inactive” throughout.

As for `COc1nccc(-c2c(-c3ccc(F)cc3)ncn2C2CCC(O)CC2)n1` (stereo not drawn), the Potency result in assay [1], in assay [2] and in assay [3] was “inactive” in each case.

With `O=C(O)C1=CC(O)C(O)[C@H](O)C1` (stereo partly drawn), the Potency entry in assay [1], in assay [2] and in assay [3] was “inactive” throughout.

As to `C=C[C@@H]1CN2CCC1C[C@@H]2C(O)c1ccnc2ccc(OC)cc12` (stereo partly drawn), the Potency entry in assay [1], in assay [2] and in assay [3] was “inactive” each time.

Turning to `Cc1ccc(NC(=O)c2cccc(N(C)C)c2)cc1NC(=O)c1ccc(O)cc1`, the Potency result in assay [1] and in assay [2] was “inactive” in each case. Moreover, the Potency in assay [3] is 13100 nM (active).

On to `CC(=O)O[C@]1(C(C)=O)CC[C@H]2[C@@H]3C=C(Cl)C4=CC(=O)[C@@H]5C[C@H]5[C@]4(C)[C@@H]3CC[C@@]21C`, for which the Potency result in assay [1], in assay [2] and in assay [3] was “inactive” in each case.

For the molecule `CCn1c(-c2nonc2N)nc2cncc(CNC3CCNCC3)c21`, the Potency entry in assay [1], in assay [2] and in assay [3] was “inactive” throughout.

Consider `CCCCCOC(=O)Nc1nc(=O)n([C@@H]2O[C@H](C)[C@@H](O)C2O)cc1F` (stereo partly drawn), for which the Potency entry in assay [1], in assay [2] and in assay [3] was “inactive” each time.

Take `C[C@]12CC[C@@H]3c4ccc(O)cc4CC[C@H]3[C@H]1[C@@H](O)[C@@H](O)[C@H]2O`: the Potency result in assay [1], in assay [2] and in assay [3] was “inactive” throughout.

For the molecule `COc1ccc(CCC(=O)Nc2nc3ccc(Cl)cc3s2)cc1OC`, the Potency entry in assay [1], in assay [2] and in assay [3] was “inactive” throughout.

On to `O=C(NCCCCN1CCOCC1)c1cc2ccccc2o1`, for which the Potency result in assay [1], in assay [2] and in assay [3] was “inactive” each time.

In the case of `COc1cccc(OC)c1-c1cc(C(=O)NC2(C(=O)O)C3CC4CC(C3)CC2C4)nn1-c1ccnc2cc(Cl)ccc12` (stereo not drawn), the Potency result in assay [1], in assay [2] and in assay [3] was “inactive” each time.

Turning to `NC[C@H]1O[C@H](O[C@@H]2[C@@H](O)[C@@H](O[C@H]3O[C@H](CO)[C@@H](O)[C@H](N)[C@@H]3O)[C@H](N)C[C@@H]2N)[C@H](O)[C@@H](O)[C@H]1O`, the Potency result in assay [1], in assay [2] and in assay [3] was “inactive” throughout.

Consider `Cc1ccccc1C(C(=O)NC1CCCCC1)N(C(=O)CNc1ccc(C#N)cc1)c1cccc(F)c1` (stereo not drawn), for which the Potency entry in assay [1], in assay [2] and in assay [3] was “inactive” in each case.

In the case of `O=C1CCCC(=O)C1C(=O)c1ccc(C(F)(F)F)cc1[N+](=O)[O-]`, the Potency entry in assay [1], in assay [2] and in assay [3] was “inactive” in each case.

As to `CNc1nc(Nc2ccc(C(=O)N3CCOCC3)cc2OC)ncc1Cl`, the Potency result in assay [1], in assay [2] and in assay [3] was “inactive” in each case.
